In all, about 2,300 compounds went through this assay and about 1,000 (43%) were called active. So high a share suggests a set chosen from earlier hits. The list shows a part of the results. Measured potencies and affinities stand elsewhere. A number with no mark means an inactive call. How the calls were made is not given here.
Experiment: PhoP regulon inhibitor project modified counter assay, GFP fluorescence readout, dose response (AID 1985)
Conditions: S. Typhi, 4 h; series mostly up to 150 µM; inhibition: at the top concentration

Row | Compound | inhibition
1 | O=C(NCCOc1ccccc1)c1ncn[nH]1 | 16.9%
2 | O=C(OCCCN1C(=O)c2ccccc2C1=O)c1ccco1 | -4.23%
3 | CC(C)CCNC(=O)c1cc2c(s1)-c1ccccc1S(=O)(=O)C2 | 3.1%
4 | CN1CCc2c(sc3c2C(=O)NC(c2ccc4c(c2)OCO4)N3)C1 (stereo unspecified) | -33.9%
5 | NS(=O)(=O)c1ccc(CNc2ccc3ccccc3n2)cc1 | 15%
6 | CCOC(=O)C1CCN(C(=O)CCc2nc3ccccc3[nH]2)CC1 | 22.6%
7 | O=C(CSc1ccccc1)N1CCC(N2CCC(C(=O)N3CCCC3)CC2)CC1 | -2.03%
8 | Cc1c(CC(=O)N2CCC(C(N)=O)CC2)c(=O)oc2cc3c(cc12)CCC1(CCCCC1)O3 | -10.6%
9 | C#CCOCCOCCOCCNc1nc(N2CCN(C(=O)CCCCCCCCCCNC(=O)Cn3cc(CCCCCN)nn3)CC2)nc(N2CCN(C(=O)CCCCCCCCCCNC(=O)[C@@H]([C@H](C)O)n3cc(C)nn3)CC2)n1 | -35.2%
10 | Cc1nc2ccccn2c1/C(O)=C1\C(=O)C(=O)N(CCN2CCOCC2)C1c1cccnc1 (stereo unspecified) | -35%
11 | CCOC(=O)c1ccc(N2Cc3ccccc3C2=NC(=O)c2cccc([N+](=O)[O-])c2)cc1 | -10.3%
12 | COc1cccc(/C=C/C(=O)c2cccc([N+](=O)[O-])c2)c1OC | 10.9%
13 | CC(C(=O)c1ccc2ccccc2c1)N1CCCCC1 (stereo unspecified) | -3.94%
14 | CCC(=O)Nc1nnc(-c2ccco2)o1 | -4.91%
15 | O=C(Nc1nnc(-c2cccs2)o1)c1cccc(C(F)(F)F)c1 | 38.8%
16 | O=C(Nc1nnc(-c2cccs2)o1)c1cccc(F)c1 | -40.7%
17 | COc1ccccc1C(=O)Nc1nnc(-c2ccc(Cl)cc2)o1 | 38.2%
18 | C=CCn1c(O)c(N=NC(=O)c2cccnc2)c2cc(Br)ccc21 | -23%
19 | O=C(N/N=C/c1cccc(OCc2ccccc2)c1)c1cccs1 | 33.8%
20 | CCOC(=O)c1ccccc1-n1c(C)cc(C2N=C(N)Nc3nc4ccccc4n32)c1C (stereo unspecified) | 20.7%
21 | NC1=NC(c2cccc(O)c2)n2c(nc3ccccc32)N1 (stereo unspecified) | -20.6%
22 | Cc1cc(C)c(S(=O)(=O)Nc2ccccc2C(=O)OCC(=O)NCc2ccccc2)c(C)c1 | 20%
23 | NC(=O)c1ccsc1NC(=O)c1ccc2c(c1)CCCC2 | -18.3%

Row | Compound | inhibition
24 | COc1ccc(N2CCN(c3cc(C)c4ccc(O)cc4n3)CC2)cc1 | 6.15%
25 | CCOC(=O)C(CC)Sc1ccc2nnc(-c3cccnc3)n2n1 (stereo unspecified) | 8.03%
26 | COc1ccc(OC)c(C2=NO[C@@H]3C(=O)N(c4cc(Cl)ccc4OC)C(=O)[C@H]23)c1 | 17%
27 | Fc1cccc(NC(=S)NCc2ccc(Cl)cc2)c1 | -3.23%
28 | O=[N+]([O-])c1cccnc1S(=O)(=O)c1ccccc1 | 5.89%
29 | CCCCCNc1nc(N2CCCC2)c2c(c1C#N)CCN(C)C2 | 19%
30 | O=C(NCCO)C(=O)c1c(-c2ccc(Cl)cc2)cc2ccccn12 | -11.6%
31 | COCCn1c(SCC(=O)Nc2nnc(C)s2)nnc1-c1c[nH]c2ccccc12 | -7.27%
32 | CCCCNC(=O)NS(=O)(=O)c1ccc(C(=O)OC)o1 | -19%
33 | Cc1cccc(NC(=O)CSc2nc3c([nH]c4ccccc43)c(=O)n2C)c1 | 11.8%
34 | CCCCC(=O)Nc1ccc(F)c(Cl)c1 | 9.09%
35 | Cc1cnc(C(=O)OCC(=O)Nc2cccc(Cl)c2)cn1 | 1.01%
36 | CCC(Sc1nc2ccncc2[nH]1)C(=O)Nc1ccc(C)c(Cl)c1 (stereo unspecified) | 12.9%
37 | O=C(COc1ccc(Cl)cc1)Nc1cccc(-c2ccc3nncn3n2)c1 | 17.3%
38 | Cc1ccc(NC(=O)c2cc(NC(=O)CCCC(=O)O)ccc2Cl)cc1Cl | -2.02%
39 | Nn1cnnc1SCC(=O)Nc1ccc(C2CCCCC2)cc1 | 8.77%
40 | O=C(Cc1ccccc1)NCC(=O)Nc1cccc(Cl)c1 | -7.98%
41 | CCS(=O)(=O)N1CCN(C2CCC(c3ccccc3)CC2)CC1 (stereo unspecified) | 17.6%
42 | C[N+]12CN3CN(CN(C3)C1)C2 | -32.6%
43 | CCOC(=O)c1ccc(NC(=O)CSC(=S)N2CCOCC2)cc1 | 5.39%
44 | CC1CCN(CCC(=O)Nc2ccc(Cl)cc2)CC1 | 21.7%
45 | COCc1[nH]nc2c1C(c1c(F)cccc1Cl)C(C#N)=C(N)O2 (stereo unspecified) | -5.17%
46 | CCOC(=O)c1cnn2c1[nH]c(=O)c1ccccc12 | 29.2%

Row | Compound | inhibition
47 | O=C(CCC(=O)Nc1nnc(C2CCCCC2)s1)NCC1CCCO1 (stereo unspecified) | 14.5%
48 | CCCC1C(c2ccc(OC)cc2)C(C#N)(C#N)C2(C#N)CC1(N)NC2=O (stereo unspecified) | -9.05%
49 | COc1ccc(C2CC(=O)N3CN(Cc4ccco4)CSC3=C2C#N)cc1 (stereo unspecified) | 5.1%
50 | CC(C)c1cc(C(=O)Nc2ccc3c(c2)OCO3)no1 | -33.7%
51 | CCOC(=O)c1sc(N)c(C(=O)OC)c1C | -7.16%
52 | Oc1ccc(C=Nc2ccc3ncccc3c2)c(O)c1 | 28.7%
53 | Cc1nc2ccccc2nc1N/N=C/c1ccc(O)cc1O | 25.3%
54 | Cc1cc(C=O)c(O)cc1O | -34.1%
55 | Cc1oc(/N=C/c2ccc(O)cc2O)c(C#N)c1C | -15.2%
56 | Oc1ccc(C=Nc2cccc3ncccc23)c(O)c1 | 14.6%
57 | Oc1ccc(C=NC2CCCCC2)c(O)c1 | 11.3%
58 | CCOc1ccccc1NC1=NC2CS(=O)(=O)CC2S1 (stereo unspecified) | 6.45%
59 | Cc1ccc(-c2cc(N)nc(-c3ccccc3)c2)cc1 | 20.1%
60 | O=C(CN(C(=O)CNS(=O)(=O)c1ccccc1)C1CCCC1)NCc1ccco1 | 20.2%
61 | COc1cccc(NC(=O)N2CCCC(C(=O)Nc3ccccc3OC)C2)c1 (stereo unspecified) | -17.7%
62 | CCN1CCN(c2cc(C)c3cc(NC(=S)N4CCN(c5ccccc5F)CC4)ccc3n2)CC1 | -5.31%
63 | COc1ccccc1NC(=O)CN1CCN(c2ccccc2)CC1 | 11.5%
64 | O=S(=O)(Nc1cccc(-c2cn3c(n2)SCC3)c1)c1ccc(F)cc1F | -3.71%
65 | NC(=O)Oc1cccc(OC(N)=O)c1 | 36.5%
66 | CC(=O)c1ccc(OC(=O)c2cc3ccccc3oc2=O)cc1 | -13%
67 | CCN(CC)c1cc(C)c2cc(NC(=O)c3ccccc3F)ccc2n1 | 6.11%
68 | COc1ccc(-n2cnc3c(sc4nc(N5CCOCC5)c5c(c43)CCCC5)c2=O)cc1 | -5.75%
69 | O=C(CCCCCn1c(=S)[nH]c2ccc(N3CCOCC3)cc2c1=O)NC1CCN(Cc2ccccc2)CC1 | -1.01%

Row | Compound | inhibition
70 | Cc1cc(Cl)ccc1OCC(=O)Nc1nc(-c2cccnc2)cs1 | 16.9%
71 | O=C(Nc1ccncc1)c1cc(-c2ccccn2)nc2ccccc12 | 26.8%
72 | CC(C)[C@H](NC(=O)c1ccccc1Cl)C(=O)Nc1nc(-c2ccccn2)cs1 | -20.5%
73 | CC1CC(C)CN(S(=O)(=O)c2ccc3c(c2)oc(=O)n3CC(=O)N(C)Cc2ccccc2)C1 (stereo unspecified) | 4.43%
74 | COc1ccccc1Nc1nc(Cl)c(C=O)s1 | 20.2%
75 | c1ccc2c(c1)CCc1ccccc1C2=C1CCNCC1 | -28.7%
76 | COc1ccc(Cn2nnnc2C(c2cc3ccc(OC)cc3[nH]c2=O)N2CCC(C)CC2)cc1 (stereo unspecified) | 0.02%
77 | Clc1ccc(CN2CCN(/N=C/c3ccco3)CC2)cc1 | -0.84%
78 | CCOc1ccc(N2C(=O)S/C(=C\c3ccc(O)c(OC)c3)C2=O)cc1 | 14.3%
79 | Fc1ccc(NC(=S)Nc2cc(-c3ccccc3)[nH]n2)cc1Cl | -10.5%
80 | C/[N+]([O-])=C1\Cc2ccccc2C1=O | -7.55%
81 | COc1ccc(CCN(C(=O)C(F)(F)F)C(C(=O)NC2CCCC2)c2cccs2)cc1 (stereo unspecified) | 10.9%
82 | O=C(O)c1cccc(NC2=Nc3cccc4cccc2c34)c1 | -3.67%
83 | Cc1cc(C)c2c(N)c(C(=O)c3ccc(Cl)c(Cl)c3)sc2n1 | -12.8%
84 | COc1ccc(Cl)cc1N(C)C(=O)CCNC(=O)Cn1cnc2ccccc2c1=O | 19.2%
85 | COc1ccc(Nc2cc(C)nc(NCc3ccccc3)n2)cc1 | 20.2%
86 | Cc1cc(N2CCC(C)CC2)nc(NCc2ccccc2)n1 | 21.8%
87 | CN(C)C=NC(=O)c1cc(C(=O)c2ccc(Cl)cc2Cl)c[nH]1 | 26%
88 | CCN(CC)CCN(C(=O)c1cccc([N+](=O)[O-])c1)c1nc2ccc(OC)cc2s1 | 33.3%
89 | C=CCOc1ccc(Cl)cc1CNC1CCCC1 | 20.3%
90 | O=C(COc1ccc(Br)cc1CNCCc1ccccc1)NCc1ccccc1 | 26.1%
91 | CC(=O)c1c(C)[nH]c(C(=O)OCC(=O)NCC(C)C)c1C | -5.83%
92 | Cc1c(CN(C)C)c2c(n1Cc1ccccc1)C(=O)c1ccc(Br)cc1-2 | 28%

Row | Compound | inhibition
93 | NC(=O)c1ccc[n+]([C@H]2O[C@@H](COP(=O)([O-])OP(=O)(O)OC[C@H]3O[C@@H](n4cnc5c(N)ncnc54)[C@H](O)[C@@H]3O)[C@H](O)[C@@H]2O)c1 | 33.2%
94 | CCOC(=O)C(NC(=O)c1cccnc1)(Nc1cccc(C)n1)C(F)(F)F (stereo unspecified) | -7.66%
95 | Cn1c(=O)c(=O)n(C)c2cc(S(=O)(=O)N3CCc4ccccc43)ccc21 | -1.84%
96 | COc1ccc(-c2nc3cc(NC(=O)Cc4ccc(OC)c(OC)c4)ccc3o2)cc1 | -33.6%
97 | COC(=O)c1cc2oc(C)cc2n1CC(=O)Nc1ccc(C)c(C)c1 | 3.22%
98 | CC(C)OC(=O)Cn1c(=O)sc2ccccc21 | -7.83%
99 | CC(=O)Nc1ccccc1-c1nc2ccc(C(=O)N3CCN(c4cc(C)ccc4C)CC3)cc2[nH]c1=O | -0.17%
100 | COc1ccc(Cl)cc1C(=O)C1CCCN(CCO)C1 (stereo unspecified) | -12.2%
101 | COc1c(Br)cc2c(C)c(C(=O)N3CCOCC3)oc2c1Br | -17.8%
102 | CCCCCCOc1ccc(CN2CCN(CC)CC2)cc1 | 28.1%
103 | CCCN(CCC)c1nc(C)cc(C(C#N)c2nc3ccccc3o2)n1 (stereo unspecified) | -11.7%
104 | CN(CC(=O)NCc1ccncc1)S(=O)(=O)c1ccccc1 | -30.7%
105 | O=c1cc(-c2ccc(Cl)cc2)[nH][nH]1 | -26%
106 | Cc1cc(N=Nc2ccccc2)c(NCC(O)C(O)C(O)CO)cc1C (stereo unspecified) | 10.9%
107 | O=C1c2ccccc2C(=O)N1CCCP(=O)(O)CCc1ccccc1 | -26.5%
108 | Cc1ccc(C)c(N/C(N)=N/c2nc(C)cc(C)n2)c1 | 9.72%
109 | Cc1cc(C)c(-n2nnnc2SC(C)C)c(C)c1 | -0.97%
110 | Cc1ccccc1N1C(N)=NC(N)=NC1(C)C | -6.52%
111 | COc1cc(/C=N/N(C)S(=O)(=O)c2ccc(C)cc2)cc([N+](=O)[O-])c1O | 36.4%

Reference: PubChem BioAssay AID1985 (Southern Research Specialized Biocontainment Screening …, 2009)
